40 compounds from PubChem BioAssay (Tox21) can be followed below.

Inconclusive results are not listed. Unmarked numbers belong to inactive results. Calls of active or inactive are those of the source. Calls come from the whole dose curve.
% is set by controls: 0 for no effect and ±100 for the full control effect; potency is the fitted concentration of half-maximal effect.
Note: nearly all actives have a fitted effect of over 45% in size.

The nature of one test: p53 small molecule agonists, cell-based qHTS assay with rat liver microsomes: qHTS cell viability counter screen (AID 1963580). The settings on record: p53RE-bla HCT-116 + rat microsomes, ATP viability, 16 h; series mostly up to 66 µM; activity change, negative = cytotoxicity: at the top concentration. The procedure, abridged: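 p53RE-bla HCT-116 cells (4,000/well) rested 5 h at 37 C, then given Tox21 compounds in DMSO with rat liver microsomes (0.5 mg/mL final) plus NADPH (0.5 mg/mL final) for 16 h at 37 C. Viability read by CellTiter-Glo luminescence after 30 min at room temperature.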
A general note: In qHTS, concentration-response curves come from the screen itself.
For the compound `CN=C(NC#N)Nc1ccc(C2=NNC(=O)CC2C)cc1` (stereo not given), the “activity change, negative = cytotoxicity” value was -1.06% [at 30.3 µM].
Still for that read-out and setting: under `CCN(CC)CCOC(=O)C(Cc1cccc2ccccc12)CC1CCCO1` (stereo not given) stands -0.248% [at 30.3 µM]; under `O=c1[nH]cnc2ccccc12`, 0.459%.
On the same count and under the same terms, in the case of `CCCCCCCCCCOc1cc2c(=O)c(C(=O)OCC)c[nH]c2cc1OCC` it was 11.2% [at 5.99 µM].
The same measure, in the same setting: in the case of `CCC(=O)CC(C)CC` (stereo not given) it was 1.72% [at 0.249 µM]; in that of `CCCCOCCOC(=O)COc1ccc(Cl)cc1Cl`, 8.18%; in that of `CC(=O)CC(=O)OC(C)(C)C`, 2.4%.
As to `CC(COC(C)(C)C)OCCCO` (stereo not given), the “activity change, negative = cytotoxicity” value was -5.59%.
On the same count and under the same terms, under `CCCC1CCCC(=O)O1` (stereo not given) stands 0.155%; under `CCCCCCCCCOC(=O)c1ccccc1C(=O)OCCCCCCCCC`, -0.468%; under `N#CC1(N)CCCCC1`, -5.01%.
With `Cc1ccc(-n2nc(C(C)(C)C)cc2NC(=O)Nc2ccc(OCCN3CCOCC3)c3ccccc23)cc1`, the “activity change, negative = cytotoxicity” value was 3.87% [at 30.3 µM].
For `CCN(CCCCOC(=O)c1ccc(OC)c(OC)c1)C(C)Cc1ccc(OC)cc1` (stereo not given), the “activity change, negative = cytotoxicity” value was -0.739% [at 30.3 µM].
For the compound `C=COCC(C)C`, the “activity change, negative = cytotoxicity” value was -0.038%.
With `C/C=C/C(=O)OCC(C)C`, the “activity change, negative = cytotoxicity” value is -4.09%.
Same read-out and setting: in the case of `N#CSc1ccc(N)c([N+](=O)[O-])c1` it was -6.19%; in that of `C=C(C)C(=O)OCCCCCCCCCCOC(=O)C(=C)C`, 13.2%; in that of `Cc1ccc(C(=O)Oc2ccc(C(O)CNC(C)(C)C)cc2OC(=O)c2ccc(C)cc2)cc1` (stereo not given), 0.29% [at 30.3 µM].
Consider `C/C=C/C(=O)Oc1c(CCCCCC(C)C)cc([N+](=O)[O-])cc1[N+](=O)[O-]`, for which the Potency was 40.8 µM (active).
On to `O=C(CCCCCCCCc1cccnc1)N1CCC(C=C(c2ccccc2)c2ccccc2)CC1`, for which the “activity change, negative = cytotoxicity” value was -1.11%.
The same measure, in the same setting: in the case of `O=C1CCCN1CCO` it was 0.277%; in that of `N=C(N)c1ccc(OCCCOc2ccc(C(=N)N)cc2)cc1`, 6.55% [at 30.3 µM]; in that of `COCCCCCCCCOCCC[Si](C)(O[Si](C)(C)C)O[Si](C)(C)C`, -0.772%.
Consider `CCOC(=N)CC(=O)OCC`, for which the “activity change, negative = cytotoxicity” value was 9.17%.
For the compound `Oc1ccc2c(c1)CCC2`, the “activity change, negative = cytotoxicity” value was -3.11%.
In the case of `CC(C)(C)c1nnc(NS(=O)(=O)c2ccccc2)s1`, the “activity change, negative = cytotoxicity” value is 1.04% [at 30.3 µM].
Still for that read-out and setting: in the case of `CCCCc1nc2cccnc2n1Cc1ccc(-c2ccccc2-c2nnn[nH]2)cc1` it was 4.33%; in that of `O=C(O)Cc1csc(-c2ccc(Cl)cc2)n1`, -0.921% [at 30.3 µM]; in that of `CCOC(=O)Nc1ccc(NCc2ccc(F)cc2)nc1N`, -4.21% [at 30.3 µM].
Still for that read-out and setting: under `CC(Cl)C(Cl)Cl` (stereo not given) stands 2.58%.
For `O=C(O)C[C@H](O)C[C@H](O)/C=C/c1c(C2CC2)nc2ccccc2c1-c1ccc(F)cc1`, the activity change, negative = cytotoxicity is 1.65% [at 13.5 µM].
On the same count and under the same terms, in the case of `CC(=O)Nc1cccc(C)c1` it was 0.0358%; in that of `CCCCCCc1ccc(N)cc1`, -6.85%.
On the same count and under the same terms, in the case of `O=C=Nc1cccc(C(F)(F)F)c1` it was 0.236%; in that of `Cc1cc(SC2=C(O)C[C@@](CCc3ccc(N)cc3)(C(C)C)OC2=O)c(C(C)(C)C)cc1CO`, 0.289%.
Same read-out and setting: under `CCCCC(CC)CN1C(=O)C2C3C=CC(C3)C2C1=O` (stereo not given) stands -11.7%; under `NCCS`, -2.73% [at 30.3 µM].
`O=S1(=O)CC(Cl)(Cl)C(Cl)(Cl)C1`: the Potency was 18.2 µM (active).
As to `CN1CCN(C2Cc3ccccc3Sc3ccc(Cl)cc32)CC1` (stereo not given), the “activity change, negative = cytotoxicity” value is -14.5% [at 30.3 µM].
The same measure, in the same setting: in the case of `CCOC(=O)C1=NN(c2ccc(Cl)cc2Cl)C(C)(C(=O)OCC)C1` (stereo not given) it was 8.03%.

Another test is described as follows: p53 small molecule agonists, cell-based qHTS assay: qHTS cell viability counter screen (AID 1963581). The settings on record: p53RE-bla HCT-116 viability, ATP luminescence, 16 h; series mostly up to 66 µM; activity change, negative = cytotoxicity: at the top concentration. In outline: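 In the same plates used for the p53 bla reporter, HCT-116 cells given compounds for 16 h at 37 C received CellTiter-Glo; luminescence was recorded 30 min later at room temperature.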
Turning to `CN=C(NC#N)Nc1ccc(C2=NNC(=O)CC2C)cc1` (stereo not given), the “activity change, negative = cytotoxicity” value is 0.0021% [at 30.3 µM].
Regarding `CCN(CC)CCOC(=O)C(Cc1cccc2ccccc12)CC1CCCO1` (stereo not given), the “activity change, negative = cytotoxicity” value is 29.7% [at 30.3 µM].
Same read-out and setting: in the case of `O=c1[nH]cnc2ccccc12` it was 20.8%; in that of `CCCCCCCCCCOc1cc2c(=O)c(C(=O)OCC)c[nH]c2cc1OCC`, -13% [at 5.99 µM]; in that of `CCC(=O)CC(C)CC` (stereo not given), 22.9% [at 0.249 µM].
Still for that read-out and setting: under `CCCCOCCOC(=O)COc1ccc(Cl)cc1Cl` stands 0.0081%; under `CC(=O)CC(=O)OC(C)(C)C`, -7.4%; under `CC(COC(C)(C)C)OCCCO` (stereo not given), 0.833%.
Still for that read-out and setting: under `CCCC1CCCC(=O)O1` (stereo not given) stands -7.84%; under `CCCCCCCCCOC(=O)c1ccccc1C(=O)OCCCCCCCCC`, -16.6%; under `N#CC1(N)CCCCC1`, -11.1%.
Regarding `Cc1ccc(-n2nc(C(C)(C)C)cc2NC(=O)Nc2ccc(OCCN3CCOCC3)c3ccccc23)cc1`, the “activity change, negative = cytotoxicity” value is -0.0902% [at 30.3 µM].
The same measure, in the same setting: under `CCN(CCCCOC(=O)c1ccc(OC)c(OC)c1)C(C)Cc1ccc(OC)cc1` (stereo not given) stands -15.5% [at 30.3 µM]; under `C=COCC(C)C`, 0.288%; under `C/C=C/C(=O)OCC(C)C`, 3.91%.
On the same count and under the same terms, under `N#CSc1ccc(N)c([N+](=O)[O-])c1` stands 29.7%.
With `C=C(C)C(=O)OCCCCCCCCCCOC(=O)C(=C)C`, the “activity change, negative = cytotoxicity” value was 2.23%.
On the same count and under the same terms, under `Cc1ccc(C(=O)Oc2ccc(C(O)CNC(C)(C)C)cc2OC(=O)c2ccc(C)cc2)cc1` (stereo not given) stands -1.55% [at 30.3 µM].
Regarding `C/C=C/C(=O)Oc1c(CCCCCC(C)C)cc([N+](=O)[O-])cc1[N+](=O)[O-]`, the Potency is 11.5 µM (active).
For `O=C(CCCCCCCCc1cccnc1)N1CCC(C=C(c2ccccc2)c2ccccc2)CC1`, the “activity change, negative = cytotoxicity” value is 6.59%.
On the same count and under the same terms, in the case of `O=C1CCCN1CCO` it was -17.5%; in that of `N=C(N)c1ccc(OCCCOc2ccc(C(=N)N)cc2)cc1`, 3.8% [at 30.3 µM].
Still for that read-out and setting: in the case of `COCCCCCCCCOCCC[Si](C)(O[Si](C)(C)C)O[Si](C)(C)C` it was 0.4%; in that of `CCOC(=N)CC(=O)OCC`, -18.9%.
Still for that read-out and setting: in the case of `Oc1ccc2c(c1)CCC2` it was 7.16%.
With `CC(C)(C)c1nnc(NS(=O)(=O)c2ccccc2)s1`, the “activity change, negative = cytotoxicity” value is -0.111% [at 30.3 µM].
Same read-out and setting: in the case of `CCCCc1nc2cccnc2n1Cc1ccc(-c2ccccc2-c2nnn[nH]2)cc1` it was 8.43%; in that of `O=C(O)Cc1csc(-c2ccc(Cl)cc2)n1`, 2.73% [at 30.3 µM]; in that of `CCOC(=O)Nc1ccc(NCc2ccc(F)cc2)nc1N`, -4.27% [at 30.3 µM].
For `CC(Cl)C(Cl)Cl` (stereo not given), the “activity change, negative = cytotoxicity” value is -23.6%.
Same read-out and setting: in the case of `O=C(O)C[C@H](O)C[C@H](O)/C=C/c1c(C2CC2)nc2ccccc2c1-c1ccc(F)cc1` it was 0.0104% [at 13.5 µM]; in that of `CC(=O)Nc1cccc(C)c1`, 3.81%.
On the same count and under the same terms, under `CCCCCCc1ccc(N)cc1` stands 3.01%.
On the same count and under the same terms, in the case of `O=C=Nc1cccc(C(F)(F)F)c1` it was -8.53%; in that of `Cc1cc(SC2=C(O)C[C@@](CCc3ccc(N)cc3)(C(C)C)OC2=O)c(C(C)(C)C)cc1CO`, 10.6%; in that of `CCCCC(CC)CN1C(=O)C2C3C=CC(C3)C2C1=O` (stereo not given), 0.429%.
Consider `NCCS`, for which the “activity change, negative = cytotoxicity” value is 0.741% [at 30.3 µM].
Take `O=S1(=O)CC(Cl)(Cl)C(Cl)(Cl)C1`: the Potency was 16.2 µM (active).
As to `CN1CCN(C2Cc3ccccc3Sc3ccc(Cl)cc32)CC1` (stereo not given), the “activity change, negative = cytotoxicity” value is -1.16% [at 30.3 µM].
Still for that read-out and setting: in the case of `CCOC(=O)C1=NN(c2ccc(Cl)cc2Cl)C(C)(C(=O)OCC)C1` (stereo not given) it was 28.5%.
